The source of these data is PubChem BioAssay (NCATS).

Experiment [1] addresses Phospholipid hydroperoxide glutathione peroxidase GPX4 (Homo sapiens) (UniProt P36969). Kind of experiment: Primary qHTS Assay for Inhibitors of Recombinant Selenoprotein Glutathione Peroxidase 4 (GPX4) (AID 1845192). Also: nearly all actives have a fitted effect of over 65% in size. In outline: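 GR-coupled readout: 100 nM GR, 1 mM GSH, 0.5 mM NADPH; NADPH fluorescence (ex 340/em 450 nm) read at t=0 and after 15 min RT. GPX4 200 nM, preincubated 30 min with compound; substrate 0.5 mM CHP.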
A general note: Quantitative high-throughput screening tests each substance at several concentrations.

Experiment [2] can be described thus: Quantitative High-Throughput drug screen in 47 multiple myeloma cell lines against the NCATS MIPE library collection: FR4_PLB cell viability assay (AID 1918924; also: nearly all actives have a fitted effect of over 35% in size; also: potency is read from the fitted curve at half-maximal effect). In outline:
(§1)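 Viability readout: CellTiter-Glo luminescence following 5 min room-temperature incubation with reagent. Prior exposure: 48 h, 37C, humidified 5% CO2, 500 cells per well.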

A short description of experiment [3]: Quantitative High-Throughput drug screen in 47 multiple myeloma cell lines against the NCATS MIPE library collection: Delta47_JCRB cell viability assay (AID 1918925; also: nearly all actives have a fitted effect of over 45% in size; also: potency is read from the fitted curve at half-maximal effect). Summed up:
as §1

A short description of experiment [4]: Quantitative High-Throughput drug screen in 47 multiple myeloma cell lines against the NCATS MIPE library collection: ARD_JJKsccE7 cell viability assay (AID 1918929; also: potency is read from the fitted curve at half-maximal effect). Summed up: as §1
A short description of experiment [5]: Quantitative High-Throughput drug screen in 47 multiple myeloma cell lines against the NCATS MIPE library collection: Karpas620_DSMZ cell viability assay (AID 1918959). Also: nearly all actives have a fitted effect of over 30% in size. Also: potency is read from the fitted curve at half-maximal effect. In outline:
as §1

The test system of experiment [6] is Nanoluciferase (engineered Oplophorus gracilirostris luciferase). Kind of experiment: Primary Nanoluciferase (NLuc) qHTS assay for identification of artifact compounds. (AID 1845222).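 Also: NLuc secreted into diluted conditioned medium of S16 cells; series mostly up to about 54 µM.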 Summed up:
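Using secreted nanoluciferase in S16 culture medium (0.22 um filtered, 1:55 dilution), compounds were preincubated 15 min at RT. Signal was generated with Nano-Glo reagent (1:100) over 5 min.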

Experiment [7] is described as follows: Primary redox qHTS assay for identification of artifact compounds. (AID 1845223). In outline: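 Amplex Red (25 uM) and HRP (250 mU/mL) in HBSS, with compounds for 15 min, then 250 uM DTT for 30 min, room temperature, dark. Fluorescence 525/598 nm read; normalized to DMSO and 10 uM DA3003; Hill fit.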
Experiment [8] is described as follows: Quantitative High-Throughput drug screen in 47 multiple myeloma cell lines against the NCATS MIPE library collection: EJM_DSMZ cell viability assay (AID 1918926; also: nearly all actives have a fitted effect of over 30% in size; also: potency is read from the fitted curve at half-maximal effect). In outline:
as §1

Experiment [9] is described as follows: Quantitative High-Throughput drug screen in 47 multiple myeloma cell lines against the NCATS MIPE library collection: ARP1_JJKsccF8 cell viability assay (AID 1918928; also: nearly all actives have a fitted effect of over 40% in size; also: potency is read from the fitted curve at half-maximal effect). In outline:
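Myeloma cells, 500 per well, were exposed to MIPE 4.0 drugs by pin transfer for 48 h at 37 °C, 5% CO2. Viability was read as ATP luminescence with CellTiter-Glo, normalised to DMSO-only (100%) and medium-only (0%) wells.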

Experiment [10] in a line: Quantitative High-Throughput drug screen in 47 multiple myeloma cell lines against the NCATS MIPE library collection: AMO1_DSMZ cell viability assay (AID 1918927; also: nearly all actives have a fitted effect of over 30% in size; also: potency is read from the fitted curve at half-maximal effect). In outline: as §1
Experiment [11] in a line: Primary fluorescence-based thiol-reactive (MSTI) qHTS assay for identification of artifact compounds. (AID 1845221).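 Also: series mostly up to about 54 µM; thiol-reactive compounds lower the probe fluorescence signal; nearly all actives have a fitted effect of over 65% in size.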 Summed up:
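Curve-fitted percent inhibition (4-parameter Hill) derived from fluorescence, Ex 525/Em 598 nm, scaled with Acetyl-MSTI and MSTI; 1 h incubation at room temperature.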

Values joined by “and” are separate entries in the source; they are usually repeats but may differ in a detail not shown here. Identical values can stand only once. Inconclusive results are not listed. Active and inactive are the calls of the source. Calls follow the shape of the dose curve; as a rule, active = well fitted curve in the direction sought with a large enough effect; inconclusive = small, poorly fitted or top-dose-only effect, or another doubt; inactive = no such curve, though single readings can be large; an effect the other way counts as inactive or inconclusive.

Chain of Phospholipid hydroperoxide glutathione peroxidase GPX4 (Homo sapiens) (P36969 whole entry, looked up): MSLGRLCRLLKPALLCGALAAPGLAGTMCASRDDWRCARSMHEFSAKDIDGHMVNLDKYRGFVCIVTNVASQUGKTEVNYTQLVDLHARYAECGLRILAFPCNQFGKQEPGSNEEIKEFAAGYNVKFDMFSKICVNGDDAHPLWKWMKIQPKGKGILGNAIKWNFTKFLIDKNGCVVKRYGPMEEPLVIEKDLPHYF

With `NC(=O)c1ccc(-c2nc(-c3ccc4c(c3)OCO4)c(-c3ccccn3)[nH]2)cc1`, the Potency result in experiment [1], in experiment [3], in experiment [4] and in experiment [5] was “inactive” in each case. In addition, the Potency in [2] was 14.8 µM (active).
In the case of `CCc1cc(Nc2nccc(-c3c(-c4ccc(OC)c(C(=O)Nc5c(F)cccc5F)c4)nc4ccccn34)n2)c(OC)cc1N1CCC(N2CCN(S(C)(=O)=O)CC2)CC1`, the Potency entry in [1] was “inactive”. Further, the outcome in experiment [6] and in [7] was inactive. In addition, the Potency was 20.9 µM (active) in [2], 5.26 µM (active) in experiment [3], 10.5 µM (active) in [8] and 4.69 µM (active) in experiment [4].
As to `CC(C)OC(=O)C1=CN(C(=O)c2ccc(F)c(F)c2)CC(C)(C)c2c1[nH]c1ccccc21`, the Potency result in [1], in experiment [2], in experiment [3], in [8], in experiment [9] and in experiment [4] was “inactive” each time. Also, the outcome in [6] and in [7] was inactive.
`CC1(C)SCCN(S(=O)(=O)c2ccc(OCC#CCO)cc2)[C@@H]1C(=O)NO`: the Potency entry in experiment [8], in experiment [4] and in experiment [5] was “inactive” throughout. In addition, the Potency in [10] was 2.64 µM (active); in [9] it was 2.35 µM (active).
`CC(C=CC1=C(C)CCCC1(C)C)=CC=CC(C)=CC(=O)O`: the Potency in experiment [3] is 11.8 µM (active) and 4.18 µM (active); in [8], 13.2 µM (active); in experiment [4], 23.5 µM (active).
Consider `C[C@]12CC[C@H](O)CC1=CC[C@@H]1[C@H]2CC[C@]2(C)C(c3cccnc3)=CC[C@H]12`, for which the Potency entry in experiment [2], in experiment [3], in [8], in experiment [10], in [9] and in experiment [5] was “inactive” throughout.
With `O=C(C=Cc1ccc(/C=C/C(=O)Nc2ccc(C3=NCCN3)cc2)cc1)Nc1ccc(C2=NCCN2)cc1`, the Potency entry in [2], in experiment [3], in [8], in experiment [9], in experiment [4] and in experiment [5] was “inactive” each time.
With `NC(=O)c1ccc(-c2nc(-c3ccc4c(c3)OCCO4)c(-c3ccccn3)[nH]2)cc1`, the Potency entry in experiment [1] and in [8] was “inactive” throughout. Besides, the Potency in [9] was 4.18 µM (active).
`COc1cc(Oc2ccnc3cc(OC)c(OC)cc23)ccc1NC(=O)NC(C)c1nccs1` (centres undefined): the Potency result in experiment [1], in [11] and in experiment [8] was “inactive” in each case. The molecule was called inactive in experiment [7]. Further, the Potency in experiment [5] is 7.43 µM (active).
On to `CCN(CC)CCCC(C)Nc1nc(C)cc(Nc2ccc3nc(C)cc(N)c3c2)n1` (centres undefined), for which the Potency result in [1] and in experiment [10] was “inactive” throughout. The Potency in experiment [3] was 4.69 µM (active); in experiment [4], 14.8 µM (active); in experiment [5], 7.43 µM (active).
On to `Cc1ccc(-n2nc(C(C)(C)C)cc2NC(=O)Nc2ccc(OCCN3CCOCC3)c3ccccc23)cc1`, for which, in experiment [1], the Potency result was “inactive”. Also, the Potency was 2.64 µM (active) in experiment [3], 18.7 µM (active) in experiment [8], 18.7 µM (active) in experiment [10] and 16.6 µM (active) in [5].
As to `CCOC(=O)N[C@@H]1CC[C@@H]2[C@@H](C1)C[C@H]1C(=O)O[C@H](C)[C@H]1[C@@H]2C=Cc1ccc(-c2cccc(F)c2)cn1`, the Potency in [10] and in experiment [4] was 18.7 µM (active) throughout.
Take `Cc1ccccc1C(C(=O)NC1CCCC1)N(C(=O)Cn1cnc2ccccc21)c1cccc(F)c1` (centres undefined): the Potency in [3] is 16.6 µM (active); in [10], 0.0264 µM (active). The Potency result in experiment [8] and in experiment [5] was “inactive” in each case.
`Cc1c(CN2CCN(C(=O)C(C)C)CC2)sc2c(N3CCOCC3)nc(-c3cnc(N)nc3)nc12`: the Potency in experiment [2] was 0.0833 µM (active); in [3], 0.0469 µM (active); in [8], 0.833 µM (active); in experiment [10], 0.166 µM (active); in experiment [9], 0.0235 µM (active).
As to `CCOc1ccc(Cc2cc([C@@H]3O[C@H](CO)[C@@H](O)[C@H](O)[C@@H]3O)ccc2Cl)cc1`, the Potency entry in experiment [2], in experiment [3] and in experiment [9] was “inactive” each time. Also, in experiment [10], the Potency is 14.8 µM (active).
Turning to `CC(c1cc2ccccc2s1)N(O)C(N)=O` (centres undefined), the Potency result in experiment [1], in experiment [2], in experiment [3], in experiment [8], in experiment [10] and in [9] was “inactive” each time. Besides, the Potency result in experiment [4] was “inactive”.
As to `CCOc1cc(C=C2C(=O)N(c3ccccc3)N=C2C)cc(Cl)c1OCC(=O)OC`, the Potency result in experiment [2] and in experiment [10] was “inactive” in each case. In addition, the Potency in experiment [3] was 9.35 µM (active); in experiment [8], 18.7 µM (active).
